Laboratory results reported in PubChem BioAssay (NCI).
The panel holds about 83,000 compounds, 20% with a hit somewhere; the sample as a whole holds those more often.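 96-well plates, one dose, 48 hours. Percent growth reported; active if below 10.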 Values without a mark were called inactive. Calls of active or inactive are those of the source.

What was measured:
Experiment in all cases: NCI-60 one-dose screen, 48 h (100 = growth as untreated, 0 = no growth, -100 = all killed)
Settings in all cases: 10 µM unless noted
T-47D breast = test system: T-47D breast
MDA-MB-435 melanoma = test system: MDA-MB-435 melanoma
SW-620 colon = test system: SW-620 colon
MCF7 breast = test system: MCF7 breast
HCT-116 colon = test system: HCT-116 colon
HCC-2998 colon = test system: HCC-2998 colon
KM12 colon = test system: KM12 colon

Compound	growth (T-47D breast)	growth (MDA-MB-435 melanoma)	growth (SW-620 colon)	growth (MCF7 breast)	growth (HCT-116 colon)	growth (HCC-2998 colon)	growth (KM12 colon)
O=C1NC(=O)C(Cc2ccc(OCc3ccc(-c4cc(F)c(F)c(F)c4)cc3)cc2)S1 (stereo not given)	57.6%	99%	95.2%	83.9%	83.9%	97.3%	81.9%
COc1ccc(NC(=O)Nc2ccc(-c3cccnc3)cc2N2CCC(CO)CC2)cc1	68.8%	26%	65.2%	31.8%	12.5%	42%	38.8%
COc1cc2c(cc1OC(C)=O)C(=O)CCCC2	101%	102%	95.8%	92.3%	82.6%	-10.1% (active)	106%
CCOC(=O)C(=Cc1ccccc1[N+](=O)[O-])C(=O)OCC	25.5%	15.6%	19.2%	10.4%	7.82% (active)	48.3%	-17.7% (active)
Cn1cc(-c2noc(-c3cn(C)c4ncc(Br)cc34)n2)c2cc(Cl)ccc21	31.6%	68.3%	39.9%	65.9%	35.2%	93.9%	75.7%
Cc1ccc(S(=O)(=O)Oc2ccc(Br)cc2Br)cc1	70.7%	-46% (active)	58.6%	75.7%	49.3%	78.3%	45.9%
Oc1c(CNCCNCc2cc(Cl)cc(Cc3ccccc3)c2O)cc(Cl)cc1Cc1ccccc1	26.1%	22.8%	29.6%	17.4%	18.6%	20.2%	20.5%
Cc1cc2c(C(C)C)c(O)c(O)c(C=NCc3ccoc3)c2c(O)c1-c1c(C)cc2c(C(C)C)c(O)c(O)c(C=NCc3ccco3)c2c1O	33.5%	67.1%	24.6%	22.4%	20.7%	35.5%	19.4%
CC(C)CCSC1=CC(=O)c2ccccc2C1=O	-41.4% (active)	63.8%	-16.7% (active)	42.5%	-100% (active)	100%	92.1%
CN(Cc1cccc(C(F)(F)F)c1)C(=O)[C@@H](CC(=O)N1CCC(N2CCCCC2)CC1)N1C(=O)[C@@H](N2C(=O)OC[C@@H]2c2ccccc2)[C@H]1/C=C/c1ccccc1	76.3%	73.1%	93.2%	65.4%	85.2%	91.9%	102%
CCOC(=O)CC(c1ccccc1)C(C#N)c1ccccc1 (stereo not given)	89.6%	96.4%	95.3%	99.8%	92%	114%	92.3%
O=C(CCCSc1nc(-c2ccccc2)cc(-c2ccccc2)n1)NO	-2.43% (active)	12.3%	16%	9.38% (active)	9.52% (active)	17.7%	14.4%
Nc1nc(Cl)c2ncn(Cc3cc4c(cc3I)OCO4)c2n1	30.9%	34.6%	18.3%	18.9%	16.7%	76.4%	9.48% (active)
Nc1cc(Cl)cc2cccnc12	112%	106%	102%	95.2%	109%	93.5%	101%
COc1ccc(-c2cc(-c3ccc(OC)c(OC)c3)nc(SCCCCCC(=O)NO)n2)cc1	-1.6% (active)	40.7%	32.8%	54.4%	14.6%	86.7%	63.9%
CC1Cc2c(Cl)ncnc2N(C)c2ccc(Cl)cc21 (stereo not given)	2.19% (active)	3.3% (active)	6.73% (active)	7.64% (active)	7.96% (active)	36.9%	10.1%
CC1Cc2c(Cl)ncnc2N(C)c2ccccc21 (stereo not given)	42.5%	14.9%	14%	14.1%	12.9%	34.5%	11.3%
Cc1ccc(-c2cc(O)c(-c3ccc(C)cc3C)cc2O)c(C)c1	67.1%	66.5%	56.5%	49.2%	23.9%	77.7%	55.3%
Cn1cc(-c2noc(-c3cn(C)c4ncccc34)n2)c2cc(Cl)ccc21	54.2%	87%	89%	62.1%	94.1%	99.8%	103%

Compound	growth (T-47D breast)	growth (MDA-MB-435 melanoma)	growth (SW-620 colon)	growth (MCF7 breast)	growth (HCT-116 colon)	growth (HCC-2998 colon)	growth (KM12 colon)
Cn1ncc2c(Nc3ccc(O)cc3)nc(Cl)nc21	106%	102%	118%	94%	108%	105%	106%
CCCC(NC(=O)OCc1ccccc1)C(=O)O (stereo not given)	99.6%	109%	97.9%	96%	98.1%	–	109%
O=C(Nc1ccc(Nc2ccncc2)cc1)c1ccc([N+](=O)[O-])cc1	29.7%	79.5%	30.5%	51.6%	27.3%	66.7%	79.5%
CN(C)Cc1ccc[nH]1	83.5%	110%	94.6%	97.9%	77.5%	–	108%
CCN(CCO)CCC(=O)c1ccc([N+](=O)[O-])cc1	90.6%	111%	113%	98.6%	112%	97.4%	102%
Cc1ccc(N)c(O)c1	94.1%	102%	92.2%	–	85.2%	-4.78% (active)	99.5%
O=C1C(Cl)=C(Nc2ccc3cn[nH]c3c2)C(=O)c2ccccc21	-52.3% (active)	-95% (active)	-86% (active)	-68.3% (active)	-98.6% (active)	-83% (active)	28%
COc1ccc2c(c1)C(C)Cc1c(Cl)nc(C)nc1N2C (stereo not given)	39.6%	-20.5% (active)	24.8%	19.7%	12.2%	30.3%	21%
c1ccc(-c2n[nH]c(-c3ccccn3)n2)nc1	95.8%	106%	117%	93.5%	110%	108%	128%
Cc1ccc(S(=O)(=O)N/N=C2\CC3CCC2(C)C3(C)C)cc1 (stereo not given)	105%	103%	99.3%	90.3%	104%	748%	95.4%
COc1cc(OC)cc(C(=O)Nc2cc(-c3cccnc3)nc(NCCCN3CCOCC3)n2)c1	72.8%	102%	99.9%	88%	89.2%	123%	104%
C[N+](C)(C)c1ncnc2[n-]cnc12	84%	104%	96.1%	89.8%	105%	–	93.6%
C[C@]12CCc3c(ccc4cc(O)ccc34)[C@@H]1CC[C@H]2O	91.8%	80.1%	99.1%	116%	102%	107%	98.1%
CCCCCC1CCCCN1C(=O)OCCCC (stereo not given)	99.1%	105%	111%	96.7%	109%	–	104%
CC(=O)O.CC(=O)O.O.[Fe]	97.7%	128%	98.3%	–	108%	115%	104%
COc1ccc(C(=O)c2nccc3cc(OC)c(OC)cc23)cc1OC	79.4%	119%	96%	93.2%	92.9%	–	104%
CC1Cc2c(ncnc2-n2cnc3ccccc32)N(C)c2ccccc21 (stereo not given)	33.3%	-23.7% (active)	17.7%	–	21.3%	64.8%	27.8%
CCOC(=O)COc1c(C)cc(SSc2cc(C)c(OCC(=O)OCC)c(C)c2)cc1C	91.3%	114%	99.5%	–	104%	112%	72.4%
